Rows were chosen to be rich in hits. Some 0.93% of all compounds tested hit in one or more screens of this group.
MBNL1 CUG block – qHTS Assay for Inhibitors of MBNL1-poly(CUG) RNA binding | Muscleblind-like protein 1 (Homo sapiens), Q9NR56 | TR-FRET MBNL1-His/biotin-(CUG)12 binding, 665/545 ratio | Potency, µM (top dose mostly 57.5 µM), for the others: at the highest dose activity change, negative = inhibition, hits mostly inhibitors | 0.036% of 280,000 active; active means well fitted inhibition curve with a large enough effect in the signal ratio, with a control signal flat, not every such curve was filed as active; inconclusive means small, poorly fitted or top-dose-only effect, or effect the other way, or a change in a side signal; inactive means no such curve, though single readings can be large or run the other way; the % refers to the signal ratio; further: potency means the concentration at half of the fitted maximal effect
Target sequence (Q9NR56 whole entry, looked up): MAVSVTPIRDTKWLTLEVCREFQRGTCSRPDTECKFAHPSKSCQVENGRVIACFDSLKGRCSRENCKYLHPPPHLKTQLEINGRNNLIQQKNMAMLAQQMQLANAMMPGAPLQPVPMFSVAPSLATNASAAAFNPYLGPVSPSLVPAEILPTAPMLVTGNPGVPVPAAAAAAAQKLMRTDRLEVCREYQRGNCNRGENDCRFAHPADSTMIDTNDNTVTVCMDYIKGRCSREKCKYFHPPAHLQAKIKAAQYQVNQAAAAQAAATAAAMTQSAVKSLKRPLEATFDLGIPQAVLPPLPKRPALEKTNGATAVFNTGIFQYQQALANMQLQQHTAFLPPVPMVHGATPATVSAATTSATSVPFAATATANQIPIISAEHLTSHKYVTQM
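Compounds (final 92 nM to 58 uM) are added to His-tagged MBNL1 and biotin-(CUG)12, then terbium anti-His antibody and streptavidin-XL665 (5 nM final). After 60 min at room temperature, the 665/545 nm ratio is read.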
Six1-Eya2 blk – qHTS Assay for Inhibitors of the Six1/Eya2 Interaction; AID 651725, 2012; activity change, % (no concentration beside the values); Homeobox protein SIX1 (Homo sapiens) + Protein phosphatase EYA2 (Homo sapiens), …; 0.56% of 360,000 active; AlphaScreen GST-Six1/His-Eya2 binding, biochemical; active compounds read low
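Compounds are tested against tagged Six1 and Eya2 proteins bridged by glutathione donor and nickel acceptor beads; after a one-hour incubation at 37 °C without light, AlphaScreen emission is recorded.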
PKM2 act – qHTS Assay for Activators of Human Muscle isoform 2 Pyruvate Kinase | 0.34% of 260,000 active | purified PKM2, Kinase-Glo ATP luminescence, activation; response scale: 0% is enzyme alone, no compound | AID 1631, 2009 | Potency, µM (top dose mostly 57.5 µM), inactives show at the highest dose activation, hits mostly activators | Pyruvate kinase PKM (Homo sapiens), P14618; active means well fitted activation curve with a large enough effect; inconclusive means small, poorly fitted or top-dose-only effect; inactive means no such curve, though single readings can be large or run the other way; further: potency means the concentration at half of the fitted maximal effect; nearly all actives have a fitted effect of over 55% in size
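hPK-M2, >95% pure; 0.1 mM ADP / 0.5 mM PEP final; imidazole pH7.2 buffer w/ 7 mM MgCl2, 50 mM KCl; 1 h RT; Kinase-Glo lum. Intermediate enzyme activity for dual inhibitor/activator qHTS.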
CtBP-E1A blk – qHTS Assay for Inhibitors of the CtBP/E1A Interaction. AlphaScreen GST-E1A/His-CtBP binding, 1536-well; active compounds read low. CtBP / adenovirus E1A interaction (AlphaScreen). activity change, % (concentration not given with the values). 0.49% of 340,000 active
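GST-E1A and His-tagged CtBP (125 nM each as 5X stock) were preincubated with pin-transferred compound for 2 h at 37 °C in the dark, then glutathione donor and nickel acceptor beads were added for 1 h before AlphaScreen reading.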
An asterisk follows results filed as active; [ ] = another dose, or the depositor's remark. Unless noted, no stated cut-off is given here; in the data, active means activity change below about -65%; inconclusive means mostly about -30% to -63%; inactive means weaker than that. On the % scale 0 is the no-effect control and ±100 the full control effect.

What do the screens show for `N#Cc1c(N2CCN(c3ccc(F)cc3)CC2)nc(N)c2c(N)nc3c(c12)CC(=O)N3C1CC1`?
MBNL1 CUG block: 11%; Six1-Eya2 blk: -82*; PKM2 act: 8%; CtBP-E1A blk: -78*

What do the screens show for `CC(=O)Nc1ccc(S(=O)(=O)NC2=C(N3CCN(c4ccc(F)cc4)CC3)C(=O)c3ccccc3C2=O)cc1`?
MBNL1 CUG block: inconclusive; Six1-Eya2 blk: -79*; PKM2 act: -10%; CtBP-E1A blk: -78*

How did Cc1nc(N)sc1-c1csc(Nc2cccc(O)c2)n1 do in these assays?
MBNL1 CUG block: inconclusive; Six1-Eya2 blk: -69*; PKM2 act: 4%[11.5 µM]; CtBP-E1A blk: inconclusive

Results for Cc1ccc(-c2cc(C(=O)N3CCN(c4ccc(F)cc4)CC3)c3ccccc3n2)o1 ?
MBNL1 CUG block: -15%; Six1-Eya2 blk: -20; PKM2 act: inconclusive; CtBP-E1A blk: -23

How did Cn1cnnc1SCC(=O)c1ccc2c(c1)NC(=O)CO2 do in these assays?
Six1-Eya2 blk: 0; CtBP-E1A blk: 4

Results for O=S(=O)(O)c1cc(O)c(N=Nc2ccc(O)cc2O)c2ccccc12 ?
Six1-Eya2 blk: -83*; CtBP-E1A blk: -94*

How did Cc1cc(NC(=O)CSc2ncn(-c3ccccc3)n2)no1 do in these assays?
MBNL1 CUG block: 3%; Six1-Eya2 blk: 2; PKM2 act: 25µM*; CtBP-E1A blk: 5

Results for N#C/C(=C\c1ccc(OC(=O)c2ccccn2)cc1)C(N)=O ?
MBNL1 CUG block: 23%; Six1-Eya2 blk: -90*; PKM2 act: -3%; CtBP-E1A blk: -4

What do the screens show for `Cc1ccc(S(=O)(=O)CCC(=O)Nc2nc(-c3ccccn3)cs2)cc1`?
Six1-Eya2 blk: inconclusive; CtBP-E1A blk: -73*

Results for COC(=O)c1cccc(CN2C(=O)C(C)Oc3ccc(C)cc32)c1 (configuration not stated) ?
Six1-Eya2 blk: 9; CtBP-E1A blk: 6

Results for CC1(OC(=O)c2ccc(Cl)nc2)C(=O)C=c2cc(-c3ccsc3)ncc2=C1OC(=O)C1CCCC1 (configuration not stated) ?
PKM2 act: 0%[11.5 µM]

What do the screens show for `COc1ccc(CCn2c(N)c(S(=O)(=O)c3cccs3)c3nc4ccccc4nc32)cc1OC`?
MBNL1 CUG block: inconclusive; Six1-Eya2 blk: -67*; PKM2 act: 1%; CtBP-E1A blk: 8

How did CCCCNc1c(-c2cc3ccccc3o2)nc2nc(C)cc(C)n12 do in these assays?
Six1-Eya2 blk: 9; CtBP-E1A blk: -10

What do the screens show for `CC#CCN1c2ccccc2[C@]23C[C@@H](C(=O)OC)N(S(=O)(=O)c4ccc(C(F)(F)F)cc4)C2=NC(C(=O)OC)=C(C(=O)OC)[C@H]13`?
PKM2 act: 3%[11.5 µM]

How did Cc1cc(C(=O)c2ccccc2)cc(C)c1O do in these assays?
Six1-Eya2 blk: -86*; CtBP-E1A blk: -23

What do the screens show for `COc1ccc(/C=N/NC(=O)CN(Cc2ccccc2)S(=O)(=O)c2ccc3c(c2)OCCO3)cc1`?
Six1-Eya2 blk: -65*; PKM2 act: -20%; CtBP-E1A blk: -4

Results for Nc1nnc(SCC(=O)c2ccc3c(c2)NC(=O)CO3)s1 ?
MBNL1 CUG block: 56%; Six1-Eya2 blk: -7; PKM2 act: 28µM*

What do the screens show for `COc1ccc(/C=N/NC(=O)c2cc(-c3ccccc3)nc3ccccc23)c(C(=O)O)c1OC`?
MBNL1 CUG block: 11%; Six1-Eya2 blk: 1; CtBP-E1A blk: 2

What do the screens show for `O=C(O)CCNc1ccc(NCCC(=O)O)c2c1C(=O)c1ccccc1C2=O`?
MBNL1 CUG block: inconclusive; Six1-Eya2 blk: -85*

How did O=C(CCN1CCN(C(c2ccccc2)c2ccccc2)CC1)N/N=C/c1ccc(O)cc1O do in these assays?
MBNL1 CUG block: -5%; Six1-Eya2 blk: -11; PKM2 act: 10%; CtBP-E1A blk: -73*

How did O=C(NN=Cc1cccc(O)c1O)c1ccccc1 do in these assays?
Six1-Eya2 blk: -90*; CtBP-E1A blk: -91*

How did O=C(NCc1ccc(/C=c2\sc3n(c2=O)CCN=3)o1)C(=O)Nc1ccccc1 do in these assays?
MBNL1 CUG block: 16%; PKM2 act: 20µM*

What do the screens show for `O=C(COC(=O)c1ccc2ncsc2c1)NCc1cccc(Cl)c1`?
Six1-Eya2 blk: 0; CtBP-E1A blk: -15

What do the screens show for `O=C(N/N=C/c1c(O)ccc2ccccc12)Nc1ccccc1`?
Six1-Eya2 blk: -2

What do the screens show for `O=C(C[C@@H]1C[C@H]2c3cc(NC(=O)C4CCC4)ccc3O[C@H]2[C@@H](CO)O1)NCc1ccc(-c2ccccc2)cc1`?
Six1-Eya2 blk: -1; CtBP-E1A blk: 1

Results for CC#CCN1c2ccccc2[C@]23C[C@@H](C(=O)OC)N(S(=O)(=O)c4ccc(C#N)cc4)C2=NC(C(=O)OC)=C(C(=O)OC)[C@H]13 ?
PKM2 act: -6%[11.5 µM]

What do the screens show for `Nc1[nH]c(=O)nc(Nc2ccccc2)c1N=O`?
Six1-Eya2 blk: inconclusive; CtBP-E1A blk: -66*

How did COc1cccc(-c2cc(NC=O)c3ncc(-c4cc(OC)c(OC)c(OC)c4)n3c2)c1 do in these assays?
Six1-Eya2 blk: -15; CtBP-E1A blk: inconclusive

Results for O=C(Oc1ccc(C(=S)N2CCC(O)CC2)cc1)c1ccc(Cl)cc1 ?
MBNL1 CUG block: -1%; Six1-Eya2 blk: -90*; PKM2 act: 22%; CtBP-E1A blk: -84*

How did COc1ccc(C(=S)N2CCOCC2)cc1OC(=O)c1cc(OC)c(OC)c(OC)c1 do in these assays?
MBNL1 CUG block: -6%; Six1-Eya2 blk: -10; CtBP-E1A blk: -14

What do the screens show for `CCOC(=O)c1c(-c2cccs2)csc1NC(=O)c1ccncc1`?
MBNL1 CUG block: -4%; Six1-Eya2 blk: 3; PKM2 act: -3%; CtBP-E1A blk: 7

Results for CSc1cccc(NS(=O)(=O)c2ccc(-c3coc(C)n3)cc2)c1 ?
MBNL1 CUG block: -4%; Six1-Eya2 blk: 1; CtBP-E1A blk: 15

Results for C[C@H]1Cc2c(-c3ccccc3)nc3c(c2CO1)CN(S(=O)(=O)c1ccc2c(c1)OCCN2C)CC3 ?
PKM2 act: -18%[11.5 µM]

Results for O=C(N/N=C/c1cc([N+](=O)[O-])ccc1O)c1cccc2cc[nH]c12 ?
Six1-Eya2 blk: -70*; PKM2 act: 0%; CtBP-E1A blk: -93*
